# Data published in PubChem BioAssay (EPA / NIEHS).
# Several values for one entry are separate records, joined by “and”; a condition that tells them apart may be missing. Identical values can stand only once. Where a structure was tested more than once in an assay, its records may differ in their call. Activity calls are given as the source filed them. Rule for the calls: active = hit-call score of the fitted dose curve at least 0.9, where 1 is the maximum; inactive = score below 0.9.
# Read-out: CD40, CD40 (gene 958)
# Assay: BSK_LPS_CD40: BioMAP Diversity Plus: LPS Assay for CD40 Biomarker Activity (AID 2283076)
# Conditions: primary human HUVEC with PBMC; actives raise or lower the signal
# Method: BSK_LPS is a cell-based, multiplexed-readout assay that uses umbilical vein endothelium and peripheral blood mononuclear cells, a human vascular primary cell co-culture, with measurements taken at 24 hours after chemical dosing in a 96-well plate.BSK_LPS_CD40 is an assay component measured in the BSK_LPS assay. It measures CD40 antibody related to regulation of gene expression using ELISA technology.Data from the assay component BSK_LPS_CD40 was analyzed into 1 assay endpoint. This assay endpoint, BSK_LPS_CD40, was analyzed with bidirectional fitting relative to DMSO as the negative control and baseline of activity. Using a type of binding reporter, gain or loss-of-signal activity can be used to understand changes in the signaling as they relate to the gene CD40. Furthermore, this assay endpoint can be referred to as a primary readout, because this assay has produced multiple assay endpoints where this one serves a signaling function. To generalize the intended target to other relatable targets, this assay endpoint is annotated to the cytokine intended target family, where the subfamily is inflammatory factor.
# The levels of cell surface (or secreted, indicated by the prefix "s") biomarker endpoints were measured by ELISA. Overt cytotoxicity to cells in confluent adherent cultures (all systems other than the BT system) was assessed by measuring total protein levels using sulforhodamine B (SRB) staining in parallel cultures at the time of biomarker measurements, indicated as SRB endpoints. For proliferation assays for adherent cell types, individual cell types are cultured at sub-confluence and relative cell numbers quantified by SRB staining at time points optimized for each system (48 h: 3C and CASM3C systems; 72 h: BT and HDF3CGF systems; 96 h: SAg system). SRB was performed by staining cells with 0.1% SRB after fixation with 10% TCA and reading wells at 560 nm.Viability and proliferation of PBMC (T cells) was quantified by Alamar Blue reduction for the SAg and BT systems. For PBMC viability (referred to as PBMC Cytotoxicity within the assay endpoint names), cells were plated (75,000/well in a 96-well plate) and then chemical samples added for 1 h before addition of activators, SEB and TSST-1 (20 ng/mL final concentration each). Cells were incubated for 90 h. Then, Alamar Blue (20 uL/well) (Invitrogen, Cat DAL1100) was added for 6 h, and the plates were read with a fluorescence microplate reader at 546/580 nm (excitation/emission). For PBMC proliferation, cells were plated and activated as above but incubated for only 16 h prior to addition of Alamar Blue. Plates were read after 6 h.
Compound,outcome,AC50
CN(C)CCC(c1ccc(Cl)cc1)c1ccccn1 (configuration not stated),inactive,
COC(=O)/C=C\C(=O)OC,inactive,
CCCCC(CC)COC(=O)C=Cc1ccc(OC)cc1 (configuration not stated),inactive,20 µM (active)
CCCCCCCCCC/C=C/C1CC(=O)OC1=O (configuration not stated),inactive,
O=C(C(=O)c1ccccc1)c1ccccc1,inactive,
CCC(C)=NO,inactive,
COc1ccccc1Oc1c(NS(=O)(=O)c2ccc(C(C)(C)C)cc2)nc(-c2ncccn2)nc1OCCO,inactive,
CC[N+](CC)(CC(=O)Nc1c(C)cccc1C)Cc1ccccc1 (tested in a mixture with another compound),inactive,
Oc1cccc2ccccc12,inactive,
O=[N+]([O-])c1cc(S(=O)(=O)Nc2ccccc2)ccc1Nc1ccccc1,,32.6 µM (active) and 20 µM (active)
CC(C)C1OCCN1CCOC(=O)NCCCCCCNC(=O)OCCN1CCOC1C(C)C (configuration not stated),inactive,
CCCCCCCCCCCCCCCCCC[N+](C)(C)C,,6.84 µM (active)
CCCCCCC(O)CCCCCCCCCCC(=O)OC (configuration not stated),inactive,
Cc1c(C(N)=O)cc([N+](=O)[O-])cc1[N+](=O)[O-],inactive,
CN(C)c1ccc(C(c2ccccc2)c2ccc(N(C)C)cc2)cc1,,20 µM (active)
CC[N+](CC)(CC(=O)Nc1c(C)cccc1C)Cc1ccccc1,inactive,
OC(C(F)(F)F)(C(F)(F)F)C(O)(C(F)(F)F)C(F)(F)F,,29.8 µM (active) and 21.6 µM (active)
Cc1cc(-n2nc3ccc(Cl)cc3n2)c(O)c(C(C)(C)C)c1,inactive,
Sc1nc2ccccc2s1,inactive,
CCC[Si](OC(C)=O)(OC(C)=O)OC(C)=O,inactive,
COc1ccc(C(=O)c2ccccc2O)c(O)c1,inactive,
C1CN(CCOCCN2CCOCC2)CCO1,inactive,
CN(C)Cc1cc(C(C)(C)C)c(O)c(C(C)(C)C)c1,inactive,
CC(C)CC(=O)CC(C)CC(C)C (configuration not stated),inactive,
COc1cc(CNC(=O)CCCC/C=C/C(C)C)ccc1O,inactive,
Cc1cccnc1,inactive,
